Assay results from the supplement of paper PMC4466140.

Target: SpBzz1-D2
Assay: SPOT peptide array binding signal intensity (averaged, normalized) (arbitrary units (background-subtracted, floor 0; scale differs between SH3 domains)); higher = stronger binding of the SH3 domain to the peptide
Outline: (§1)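 GST-fused SH3 domains from four yeast species were expressed in E. coli BL21(DE3), purified on glutathione Sepharose and incubated at 10 μg/ml overnight at 4°C in TBS-based blocking buffer on cellulose membranes carrying synthetic 15-mer peptides, with cysteines replaced by serines. Bound protein was detected with anti-GST antibody, an HRP anti-mouse secondary and luminol, then imaged and quantified with Genespotter. Binding signal is the normalized, background-subtracted spot intensity averaged over replicates, in arbitrary units that differ between domains.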

Binder	SPOT peptide array binding signal intensity
IKKRNKIRLPSGSPE	2

Target: SpCyk3
Assay: as above
Outline: as §1

Binder	SPOT peptide array binding signal intensity
IKKRNKIRLPSGSPE	6.5

Target: SpHof1
Assay: as above
Outline: as §1

Binder	SPOT peptide array binding signal intensity
IKKRNKIRLPSGSPE	253

Target: SpHof1-2
Assay: as above
Outline: as §1

Binder	SPOT peptide array binding signal intensity
IKKRNKIRLPSGSPE	4.5

Target: SpHof1-3
Assay: as above
Outline: as §1

Binder	SPOT peptide array binding signal intensity
IKKRNKIRLPSGSPE	664

Target: SpHse1
Assay: as above
Outline: as §1

Binder	SPOT peptide array binding signal intensity
IKKRNKIRLPSGSPE	457

Target: SpLsb1
Assay: as above
Outline: as §1

Binder	SPOT peptide array binding signal intensity
IKKRNKIRLPSGSPE	6.5

Target: SpLsb4
Assay: as above
Outline: as §1

Binder	SPOT peptide array binding signal intensity
IKKRNKIRLPSGSPE	104

Target: SpMyo1
Assay: as above
Outline: as §1

Binder	SPOT peptide array binding signal intensity
IKKRNKIRLPSGSPE	4

Target: SpNbp2
Assay: as above
Outline: as §1

Binder	SPOT peptide array binding signal intensity
IKKRNKIRLPSGSPE	836

Target: SpPex13
Assay: as above
Outline: as §1

Binder	SPOT peptide array binding signal intensity
IKKRNKIRLPSGSPE	6

Target: SpRvs167
Assay: as above
Outline: as §1

Binder	SPOT peptide array binding signal intensity
IKKRNKIRLPSGSPE	8.5

Target: SpSla1-D1-D2
Assay: as above
Outline: as §1

Binder	SPOT peptide array binding signal intensity
IKKRNKIRLPSGSPE	1.5

Target: SpSla1-D3
Assay: as above
Outline: as §1

Binder	SPOT peptide array binding signal intensity
IKKRNKIRLPSGSPE	2
